# In the library only some 3.3% were active in any assay of this set; here they are far more common.
# PLK1 inh – PLK1 (human) kinase inhibition; AID 619; hit rate 0.53% among 97,000; recombinant PLK1 kinase, TR-FRET peptide phosphorylation; P53350; inhibition, % at 10 µM;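 active = inhibition of 50% or more in the single-concentration screen; inactive = inhibition below 50%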;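 note: 0% = DMSO max control and 100% = H-89 dihydrochloride min control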
# ERa coact pot – ER-alpha (human) coactivator binding potentiation | coactivator binding (% of control), % at 25.6 µM | hit rate 1.3% among 86,000 | P03372 | TR-FRET ERalpha-LBD/SRC-Cy5 coactivator binding, 2 h; 100 = basal binding, no effect; in the data active = activity above about 200%;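 note: binding measured in presence of low estradiol as agonist stimulus; 0% = peptide alone without receptor and 100% = receptor with peptide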
# PLK1 PBD inh – Plk1 (human) PBD binding inhibition | AID 693 | inhibition, %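 (tested at about 20 µM)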 | hit rate 0.13% among 97,000 | P53350 | Plk1 PBD phosphopeptide binding, fluorescence polarization; in the data active = inhibition above about 34%, passing the limit was not always enough
# ERa SRC1 inh – ER-alpha (human) coactivator binding inhibition; P03372; TR-FRET ER-alpha LBD / SRC-1 peptide, estradiol-bound; inhibition, % at 25.6 µM; hit rate 1.7% among 86,000; AID 629; in the data active = inhibition above about 50%;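 note: 0% = receptor plus peptide control and 100% = peptide only without receptor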
# Smad3 FoxH1 inh – inhibitors of human Smad3 transcription factor binding; inhibition, % at 25 µM; hit rate 0.29% among 88,000; TR-FRET Smad3/Dy647-FoxH1 peptide binding, europium anti-His; AID 630; P84022;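 active = compounds that reduce the energy-transfer binding signal between the protein and its labelled peptide by more than half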;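 note: 0% = Smad3 plus labelled peptide maximal FRET and 100% = peptide-only background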
# ERb SRC1 inh – ER-beta (human) coactivator binding inhibition; TR-FRET ER-beta LBD / SRC1-Cy5 peptide binding; receptor agonist-loaded with 1 µM estradiol; hit rate 1.3% among 86,000; inhibition, % at 25.6 µM; AID 633;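 active = compounds whose percent inhibition of the receptor-coactivator binding signal exceeds about 50% in the single-dose screen, limit read from the data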;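 note: 0% = receptor plus peptide wells without compound and 100% = peptide-only wells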
# Target sequence (Q92731 whole entry, looked up, the tested form may be a part): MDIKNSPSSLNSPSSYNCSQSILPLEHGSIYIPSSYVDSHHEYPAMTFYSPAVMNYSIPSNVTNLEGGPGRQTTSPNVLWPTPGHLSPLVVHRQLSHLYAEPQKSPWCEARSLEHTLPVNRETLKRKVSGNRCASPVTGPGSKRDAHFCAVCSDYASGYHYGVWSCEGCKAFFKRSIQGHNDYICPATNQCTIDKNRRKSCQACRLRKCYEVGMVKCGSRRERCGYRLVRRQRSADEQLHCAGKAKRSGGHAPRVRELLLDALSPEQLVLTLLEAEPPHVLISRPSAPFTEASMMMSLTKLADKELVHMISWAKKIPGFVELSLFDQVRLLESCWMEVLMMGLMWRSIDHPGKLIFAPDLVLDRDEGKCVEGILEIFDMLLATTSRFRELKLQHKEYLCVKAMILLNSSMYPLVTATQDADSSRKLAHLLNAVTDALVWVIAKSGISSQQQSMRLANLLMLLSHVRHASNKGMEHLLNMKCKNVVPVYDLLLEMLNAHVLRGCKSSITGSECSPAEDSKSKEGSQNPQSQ
# An asterisk follows results filed as active; i = inactive; x = not tested or not shown; + = active, no number; [ ] = remark or other dose.
SMILES,PLK1 inh,ERa coact pot,PLK1 PBD inh,ERa SRC1 inh,Smad3 FoxH1 inh,ERb SRC1 inh
COc1ccc(C[C@H](O)CN2CCOCC2)cc1,x,x,x,x,-7,x
COC(=O)[C@]1(C)CCC(c2ccc(C)cc2)=C(CC(=O)O)C1,x,x,x,x,5,x
Cn1c(=O)c2c(nc(SCC(=O)NCc3ccc4c(c3)OCO4)n2Cc2ccc(Cl)cc2)n(C)c1=O,-4,32,4,85*[fluorescence artefact?],11,54*[fluorescence artefact?]
CN(C(=O)Cn1c(=O)n(CCCCC(=O)NC2CCCC2)c(=O)c2ccccc21)C1CCCCC1,-11,136,-24,-8,3,-7
O=C1C2C3C=CC(C3)C2C(=O)N1CNc1ccc(O)cc1 (stereo not given),x,47,x,61*[fluorescence artefact?],9,87*[fluorescence artefact?]
COc1ccc(C(=O)N/N=C2\C(=O)c3c(C)cc(C)cc3CC2(C)C)cc1,x,x,x,x,-14,x
CC1C(=NO)C(C)C(c2ccc(N(C)C)cc2)NC1c1ccc(N(C)C)cc1 (stereo not given),1,105,-9,-3,6,-4
Cc1ccc(CCCC(=O)O)cc1C,x,x,x,x,-7,x
CC1(C)Cc2c(C#N)c(NCCCO)nc(-c3ccccc3)c2CO1,67*,83,-5,-5,-13,11
O=C(NCCc1ccccc1)c1ccc(=O)oc1,-4,120,29,-18,-5,1
C1=CC2CC1CC2CN1CCN(Cc2ccccc2)CC1 (stereo not given),-6,x,-25,x,x,x
O=C(O)CCSCc1ccc(I)cc1,x,x,x,x,-8,x
CCOC(=O)N1CCN(c2c(NCCCOC(C)C)c(=O)c2=O)CC1,x,213*,x,0,1,-13
CCOC(=O)C1Cc2c([nH]c3ccccc23)CN1 (stereo not given),-8,136,-27,-6,8,4
COC(=O)c1cc(COc2ccc3c(c2)oc(=O)c2ccccc23)c(C)o1,12,230*,17,30,-4,23
N#Cc1cc2cc3c(cc2nc1SCC(=O)OC1CCCCC1)OCO3,-8,231*[fluorescence artefact?],-6,32,36,43
O=C(C1Cc2ccccc2CN1S(=O)(=O)c1ccc(F)cc1)N1CCCCCC1 (stereo not given),-7,102,-5,6,77*[fluorescence artefact?],-1
CCN(CC)c1c(-c2ccccc2)c2cc(C)ccc2[nH]c1=O,x,248*[fluorescence artefact?],x,26,50*[fluorescence artefact?],40
COc1ccc(C)cc1-n1nnnc1SCC(=O)NC(=O)NCc1ccco1,-6,50,14,73*,0,46
Cc1ccc2c(COC(=O)c3n[nH]c4ccccc34)cc(=O)oc2c1,x,200*,x,16,-19,15
CCCc1cc2c(=O)c(-c3ccccn3)coc2cc1OC,-4,+[fluorescence artefact?],29,9,0,7
O=C(O)Cn1ccnc1[N+](=O)[O-],x,x,x,x,0,x
CC(C)N(C(=O)COc1ccc(Br)cc1Cl)C(C)C,-13,108,-18,4,7,-1
O=C(CN1CCCC1)N1c2ccccc2Sc2ccccc21,7,156,6,-4,3,8
Cc1[nH]c(N)nc(=S)c1CCC(=O)O,x,x,x,x,21,x
SMILES,PLK1 inh,ERa coact pot,PLK1 PBD inh,ERa SRC1 inh,Smad3 FoxH1 inh,ERb SRC1 inh
COC(=O)NCCOC(=O)N(O)c1ccc(Br)cc1,-5,x,20,x,x,x
O=C(c1ccc(CS(=O)(=O)c2ccc(Br)cc2)o1)N1CCCC1,69*,82,-2,-3,1,1
COC(=O)C1=C(C)N=C2SCCC(=O)N2C1/C=C/c1ccccc1 (stereo not given),-2,111,-24,-1,1,-11
c1ccc2c(c1)OCC(c1nnc3sc(-c4cnccn4)nn13)O2 (stereo not given),-10,52,7,92*[fluorescence artefact?],12,82*[fluorescence artefact?]
COc1ccc(-c2nc(C#N)c(N3CCC(C(N)=O)CC3)o2)cc1,-4,91,17,-4,-21,-13
O=C(COc1ccc2ccccc2c1)Nc1ccc(Cc2ccncc2)cc1,63*,x,7,x,x,x
COc1ccc(NC(=O)Cn2c(-c3ccccc3)cn(-c3ccc(C)cc3)c2=O)cc1,6,201*,-29,5,-399,4
c1ccc2c(c1)CCOC2CNCCCN1CCCCC1 (stereo not given),-7,96,8,5,-8,-12
COc1ccc(S(=O)(=O)Cc2ccc(C(=O)N3CCc4ccccc4C3)o2)cc1,-13,119,15,-2,-9,1
C/C(=N\S(=O)(=O)c1ccc(Cl)c(Cl)c1)OCC(C)(C)C,x,x,x,x,3,x
O=C1C(NS(=O)(=O)c2cccs2)=C(N2CCN(c3cccc(C(F)(F)F)c3)CC2)C(=O)c2ccccc21,-5,93,-21,1,6,-10
O=C1c2ccccc2-c2cc([N+](=O)[O-])c([N+](=O)[O-])cc21,x,x,x,x,52*,x
CN1CCc2c(sc3c2C(=O)NC(/C=C/c2ccco2)N3)C1 (stereo not given),-3,43,-5,28,-4,54*[fluorescence artefact?]
O=S(=O)(c1ccc(OCC(O)CN2CCN(c3ccc(F)cc3)CC2)cc1)N1CCOCC1 (stereo not given),0,89,-9,2,2,10
COc1ccc(-c2ccc(-c3noc(-c4cccc(OC)c4)n3)c(OC)n2)cc1,-53,x,-10,x,x,x
Nn1c(SCC(=O)NC(=O)NCc2ccccc2)nnc1C1CC1,-7,118,12,-6,5,81*[fluorescence artefact?]
Cc1cccc(OCc2nnc(SCC(=O)Nc3ccc(C)c(C)c3)o2)c1,-7,230*,-7,-19,-9,3
C/C(CC/C(C)=N/O)=N\O,x,x,x,x,16,x
CCOc1ccccc1C1C(C#N)=C(SCC(=O)OC)NC(=O)C1C(=O)OC (stereo not given),-6,107,-11,-5,-7,85*[fluorescence artefact?]
Cc1ccccc1-n1c(SCc2c(C)noc2C)nnc1-c1c[nH]c2ccccc12,-14,105,5,-3,9,1
c1coc(C2Nc3cccc4cccc(c34)N2)c1,27,26,-18,74*[fluorescence artefact?],14,78*[fluorescence artefact?]
Cc1cccc(-c2nc(CS(=O)CC(=O)N3CCN(C)CC3)c(C)o2)c1 (stereo not given),57*,104,-4,-5,-9,12
O=C(c1cc2ccccc2cc1OCC(O)CN1CCCCC1)N1CCCCC1 (stereo not given),66*,122,8,-5,1,-7
CC1CCN(C(=O)C2c3ccccc3C(=O)N3CCc4ccccc4C23)CC1 (stereo not given),-8,623*[fluorescence artefact?],1,-1,1,-4
COc1ccc(NC(=O)CSc2nnc(-c3cccs3)n2-c2ccccc2)cc1,-11,323*[fluorescence artefact?],-16,16,-81,4
Cc1cccc(-n2c(SCc3cc(=O)n4ccsc4n3)nc3ccccc32)c1,-16,53,7,60*,20,22
Cn1ccnc1SCC(=O)Nc1sccc1C#N,4,43,-5,67*[fluorescence artefact?],-3,39
